HCV inh – inhibitors of hepatitis C virus infection; Huh7.5.1 HCVcc-Cre infection, luciferase reporter, 44 h; Potency, µM (doses to about 41.8 µM), for inactives: at the highest dose activity change, negative = inhibition, most hits filed as inhibitors; 3.4% of 340,000 active; AID 651820; active = well fitted inhibition curve with a large enough effect; inconclusive = small, poorly fitted or top-dose-only effect, or another doubt; inactive = no such curve, though single readings can be large or run the other way; also: potency is read from the fitted curve at half-maximal effect
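Compounds are dispensed onto cells plated 4 h earlier at 1,000 per well, with HCVcc-Cre virus (about 0.5 moi) added next. Following 44 h of culture, luminescent signal is measured for 15 sec after 15 min with substrate at room temperature.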
HCMV inh – inhibitors of human cytomegalovirus | HFF cells, HCMV-luciferase reporter, 72 h; stronger effect = lower value | activity change, negative = inhibition, % at 57.5 µM | 4.5% of 410,000 active; in the data active = activity change below about -60%; inconclusive = no clear call, values can overlap the other calls; inactive = above about -39%
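HFF cells seeded 16 h at 37C, treated with compounds, infected with luciferase-reporter HCMV at MOI 1 PFU/cell; luciferase read at 72 h post infection, normalized to buffer-only and Salinomycin controls.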
FMDV antiviral – blocks foot and mouth disease virus | FMDV antiviral cell-based qHTS | Potency, µM (doses to about 57.9 µM), without a hit: at the top dose activity change, negative = inhibition, most hits filed as inhibitors | 1.2% of 410,000 active | AID 1159524; calls by dose curve; tested in HEK293T cells; also: read-out not given here; potency is read from the fitted curve at half-maximal effect; nearly all actives have a fitted effect of over 45% in size
Marburg entry inh – blocks Marburg virus binding to or entry into cells; Marburg virus pseudotyped entry inhibition, cell reporter; Potency, µM (series often up to 37.8 µM), for the others: at the highest dose activity change, negative = inhibition, actives largely listed as inhibitors; 1.8% of 300,000 active; AID 540276; calls by dose curve; tested in HEK293 cells; also: potency is read from the fitted curve at half-maximal effect
Lassa entry inh – Lassa virus entry inhibition. Lassa virus pseudotype entry inhibition, cell reporter. Potency, µM (doses to about 37.9 µM), for the others: at the highest dose activity change, negative = inhibition, most hits filed as inhibitors. 1.2% of 300,000 active. AID 540256; calls by dose curve; tested in HEK293 cells; also: potency is read from the fitted curve at half-maximal effect; nearly all actives have a fitted effect of over 50% in size
* marks the source's active call; other numbers are inactive results; ? = inconclusive; / = no result given; [ ] = dose if it differs, or a comment. Compounds with a hit are over-represented: about 7.9% of the library has one in this group of screens. % is scaled to controls: 0 for no effect and ±100 for the full control effect.

SMILES	HCV inh	HCMV inh	FMDV antiviral	Marburg entry inh	Lassa entry inh
Cc1ccc(CC(=O)NCc2nc(-c3cccc(C)c3)no2)cc1	/	17.2	-4.2%	13.8%[46.1 µM]	-36.9%[46.1 µM]
CCN(CC)CCn1c(SCC(=O)Nc2cccc(OC)c2)nc2c(sc3ccccc32)c1=O	1.78µM*	-37.0	-15.9%	?	?
Cc1ccc(C)c(NC(=O)Cn2cc(C(=O)c3cccs3)c3ccccc32)c1	/	-26.9	?	?	?
O=C(NCC(c1ccccc1)c1ccccc1)c1nn(-c2ccccc2Cl)nc1CO	/	-92.4*	?	-27.8%[46.1 µM]	?
Fc1ccc(N2CCN(c3ncnc4c3nc3n4CCCCC3)CC2)cc1	/	-24.2	25.1µM*	/	-8.9%[46.1 µM]
COc1cc(C)c(C(=O)CSc2nnc(CNC(=O)c3ccco3)n2C)cc1C	9.2%	-36.2	-8.9%	1.5%[46.1 µM]	24.3%[46.1 µM]
COc1cc(-c2n[nH]c3ccnc(-c4ccccc4)c23)cc(OC)c1OC	/	-8.3	/	/	/
CCOC(=O)Cn1c(=N)n(CCOc2ccc(OC)cc2)c2ccccc21	-3.5%	1.7	-7.4%	?	-10.8%[46.1 µM]
NS(=O)(=O)c1ccc(CCNC(=O)COC(=O)CC(c2ccccc2)c2ccccc2)cc1	-7.9%	10.6	?	?	-12.7%[46.1 µM]
O=C(O)CN1C(=O)/C(=C\c2cc(Br)ccc2OCc2ccccc2Cl)SC1=S	-16.4%	24.4	-16.4%	-26.0%[46.1 µM]	?
CC(=O)Oc1ccc(C(=O)OCC(=O)c2c(N)n(C)c(=O)n(C)c2=O)cc1OC(C)=O	9.1%	-26.2	-8.0%	2.1%[46.1 µM]	6.6%
C[C@@H]1CN([C@H](C)CO)C(=O)c2c(c3ccccc3n2C)-c2ccccc2CO[C@H]1CN(C)Cc1ccc(Oc2ccccc2)cc1	/	-19.4	-22.1%	/	/
Oc1ccc(-c2cnns2)c(O)c1	?	?	-18.9%	?	11.2µM*
Oc1cccc(C(=S)N2CCCCC2)c1	-11.3%	?	-10.2%	5.2%[46.1 µM]	9.9%
O=C(COc1ccc(C(=S)N2CCCC2)cc1)Nc1ccccc1C(F)(F)F	-18.3%	-65.4*	0.0%	16.2%	?
CCOc1ccc(Br)cc1C(=O)Nc1ccc(C(=O)NCC(C)C)cc1	?	-80.0*	-28.8%	?	3.3%
CC1(C(=O)NC2CCN(Cc3ccccc3)CC2)CCN1Cc1ccc2ccccc2c1 (stereo not given)	/	-67.5*	?	/	/
O=C(Cn1cc(C(=O)C(F)(F)F)c2ccccc21)Nc1ccccc1F	1.6%	-4.6	-8.2%	/	/
N#C/C(=C\c1ccc(N2CCOCC2)o1)c1ccccc1	11.2µM*	51.9	/	?	?
Cc1ccc(-n2c(O)c(C=Nc3ccc(S(N)(=O)=O)cc3)c(=O)[nH]c2=O)cc1	1.9%	-103.7*	25.0%	1.4%[46.1 µM]	-0.1%[46.1 µM]
CCOc1cc(CNC2CCCC2)cc(Cl)c1OCc1ccc(F)cc1	3.98µM*	-16.1	/	5.8µM*	?
O=c1oc2ccccc2cc1-c1csc(Cc2nc(-c3ccc(Br)cc3)cs2)n1	?	-98.6*	-16.1%	-20.5%	-28.0%
NC(=O)c1ccccc1NC(=O)CN1CCCCCC1	11.3%	13.3	7.1%	0.4%[46.1 µM]	?
Cc1ccc(S(=O)(=O)N[C@@H]2COC(=O)[C@@H](C)COC(=O)CC=C[C@H]2C)cc1	/	/	/	7.3%[14.2 µM]	/
COc1ccc(N2CCN(c3cc(C)c4ccc(O)cc4n3)CC2)cc1	2.7%	4.7	-23.0%	/	/
SMILES	HCV inh	HCMV inh	FMDV antiviral	Marburg entry inh	Lassa entry inh
CC(c1ccccc1)N(NC(=O)C(O)(c1ccccc1)c1ccccc1)C(=O)c1ccccc1 (stereo not given)	?	-74.2*	-11.9%	?	5.2%
CC(C)c1nc(SCC(=O)N2CCCC2)c2ccccc2n1	?	-78.1*	-23.8%	22.9%	3.2%
NC(=O)C1CCN(C(=O)c2ccccc2CCc2ccccc2)CC1	10.0%	-11.5	6.5%	?	8.9%[46.1 µM]
CCN(C(=O)CSc1nc(-c2ccccc2)no1)c1cccc(C)c1	/	-106.5*	?	-26.5%[46.1 µM]	-0.4%[46.1 µM]
COC(=O)Nc1cc([N+](=O)[O-])ccc1OC	?	8.2	20.6%	0.6%	16.1%
COc1ccc(-n2ccnc(NCc3ccc(Cl)cc3)c2=O)cc1	/	-34.8	?	/	4.6%[46.1 µM]
N#Cc1ccc(-c2csc(NNC(=O)c3ccc(Br)cc3)n2)cc1	8.91µM*	-105.6*	-23.4%	?	-20.7%
